We go through ten molecules from PubChem BioAssay (NCI).

Among the test systems are HT29 colon; SNB-75 CNS; SNB-19 CNS; U251 CNS; PC-3 prostate; SK-MEL-5 melanoma; UACC-62 melanoma; LOX IMVI melanoma; SK-MEL-28 melanoma; SK-MEL-2 melanoma; EKVX NSCLC; SN12C renal; UO-31 renal; TK-10 renal; ACHN renal; A498 renal; CCRF-CEM leukemia; MOLT-4 leukemia; SR leukemia; CAKI-1 renal.
Common to all, as to experiment: NCI-60 one-dose screen, 48 h (100 = growth as untreated, 0 = no growth, -100 = all killed)
Common to all, as to conditions: 10 µM

This is part of a sample that, as a whole, favours compounds with a hit. Of some 83,000 tested, about 20% had one in any assay.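 Treatment: one concentration, 48 hours, 96-well format. Scoring: percent growth, with anything below 10 considered active.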 A number with no mark means an inactive call. Calls of active or inactive are those of the source.

Turning to `COc1ccc(-c2nc3ncccn3c2-c2nnc(-c3ccsc3C)o2)cc1`, the growth in the assay on HT29 colon is 103%; in the assay on SNB-75 CNS it was 17.5%; with SNB-19 CNS it was 68.9%; with U251 CNS, 72.4%; in the assay on PC-3 prostate, 83.6%; in the assay on SK-MEL-5 melanoma, 81%. Moreover, the growth was 78.3% with UACC-62 melanoma; 88.4% with LOX IMVI melanoma; 78.2% in the assay with SK-MEL-28 melanoma; 90.5% with SK-MEL-2 melanoma; 94.5% in the assay on EKVX NSCLC; 87.7% in the assay on SN12C renal. In addition, the growth in the assay on UO-31 renal is 73.8%; with TK-10 renal it was 96.7%; in the assay with ACHN renal, 72.3%; with A498 renal, 99.4%; in the assay with CCRF-CEM leukemia, 90.1%; in the assay with MOLT-4 leukemia, 97%. Besides, the growth in the assay with SR leukemia is 83.4%.

Regarding `COc1cc(C(=O)N2CCN(c3ccccc3OC)CC2)c(N)cc1OCCCN1CCN(c2ccccc2OC)CC1`, the growth is 98.2% with HT29 colon; 104% in the assay with SNB-75 CNS; 104% with SNB-19 CNS; 96.6% with U251 CNS; 69% in the assay with PC-3 prostate; 44.4% in the assay with SK-MEL-5 melanoma. Further, the growth in the assay with UACC-62 melanoma is 79.4%; in the assay with LOX IMVI melanoma it was 78.8%; with SK-MEL-28 melanoma, 119%; with SK-MEL-2 melanoma, 83.2%; with EKVX NSCLC, 83.2%; in the assay on SN12C renal, 98.6%. For the same molecule, the growth in the assay with UO-31 renal was 62.4%; in the assay with TK-10 renal it was 113%; with ACHN renal, 88.8%; with A498 renal, 117%; in the assay with CCRF-CEM leukemia it was 4.33% (active); with MOLT-4 leukemia, 53.8%. Further, the growth in the assay with SR leukemia is 67.7%.

Regarding `COc1ccc2c(c1)nc(N)c1c3cccnc3cn21`, the growth in the assay with HT29 colon was -5.58% (active); with SNB-75 CNS, 42%; in the assay on SNB-19 CNS it was 35.9%; with U251 CNS, 12.7%; in the assay with PC-3 prostate, 20.6%; in the assay on SK-MEL-5 melanoma it was -38.1% (active). Also, the growth was 16% in the assay with UACC-62 melanoma; 35.1% in the assay with LOX IMVI melanoma; 62.6% in the assay with SK-MEL-28 melanoma; 53.2% in the assay with SK-MEL-2 melanoma; 66.5% in the assay on EKVX NSCLC; 42.3% in the assay on UO-31 renal. For the same molecule, the growth with TK-10 renal was 51.3%; in the assay on ACHN renal it was 37.8%; with CAKI-1 renal it was -15.7% (active); in the assay with A498 renal, -9.56% (active); in the assay on CCRF-CEM leukemia, 22.7%; in the assay on MOLT-4 leukemia, 30.9%. For the same molecule, the growth in the assay with SR leukemia is 6.83% (active).

For `Cc1cc(C)c(NC(=O)c2sc3nc4c(cc3c2N)C(=O)CCC4)c(C)c1`, the growth in the assay on HT29 colon was 0.48% (active); in the assay with SNB-75 CNS, 0% (active); with SNB-19 CNS, 40.2%; in the assay on U251 CNS, 21.1%; in the assay on PC-3 prostate, 23.5%; in the assay on SK-MEL-5 melanoma, 11.3%. For the same molecule, the growth with UACC-62 melanoma is 23.2%; in the assay on LOX IMVI melanoma it was 50.6%; in the assay on SK-MEL-28 melanoma it was 56%; in the assay with SK-MEL-2 melanoma, 36.1%; with EKVX NSCLC, 54.4%; in the assay on UO-31 renal, 56.9%. Besides, the growth is 44.8% in the assay on TK-10 renal; 55.3% in the assay with ACHN renal; -22.2% (active) in the assay with CAKI-1 renal; -7.37% (active) with A498 renal; 22.1% in the assay on CCRF-CEM leukemia; 43% with MOLT-4 leukemia. Moreover, the growth with SR leukemia is 10.5%.

In the case of `COc1ccc2c(c1)sc1nc(-c3ccccc3)c(-c3cccnc3)n12`, the growth in the assay on HT29 colon was 91.5%; in the assay with SNB-75 CNS, 95.5%; in the assay with SNB-19 CNS it was 103%; with U251 CNS, 96.2%; with PC-3 prostate, 88.9%; with SK-MEL-5 melanoma, 77.7%. Further, the growth is 82.7% in the assay on UACC-62 melanoma; 91.4% with LOX IMVI melanoma; 110% in the assay with SK-MEL-28 melanoma; 120% with SK-MEL-2 melanoma; 83% with EKVX NSCLC; 98.2% with SN12C renal. Moreover, the growth in the assay with UO-31 renal is 95.2%; in the assay on TK-10 renal, 116%; in the assay with CAKI-1 renal, 81.2%; in the assay on A498 renal it was 58.4%; in the assay on CCRF-CEM leukemia it was 93.1%; in the assay on MOLT-4 leukemia, 86.6%. For the same molecule, the growth in the assay on SR leukemia is 86.6%.

Turning to `CN(C)CCNC(=O)c1cccn2c(=O)c3cc4ccccc4cc3nc12`, the growth with HT29 colon was -60.7% (active); with SNB-75 CNS, -72.7% (active); in the assay with SNB-19 CNS it was 17.6%; in the assay with U251 CNS it was -11.1% (active); with PC-3 prostate, -16.6% (active); in the assay on SK-MEL-5 melanoma, -20.3% (active). The growth was -56% (active) in the assay with UACC-62 melanoma; 1.07% (active) in the assay on LOX IMVI melanoma; -25.8% (active) in the assay with SK-MEL-28 melanoma; -65.9% (active) in the assay with SK-MEL-2 melanoma; 16.1% with EKVX NSCLC; 7.89% (active) in the assay with SN12C renal. Further, the growth in the assay on UO-31 renal was 18.2%; in the assay with TK-10 renal, -29% (active); in the assay on ACHN renal, 14.7%; in the assay on A498 renal, -56.7% (active); in the assay with MOLT-4 leukemia, -27.2% (active); in the assay with SR leukemia, -29.9% (active).

For the molecule `S=c1[nH]ccn1-c1c(Cl)cccc1Cl`, the growth is 105% in the assay with HT29 colon; 102% in the assay with SNB-75 CNS; 90.9% in the assay with SNB-19 CNS; 104% with U251 CNS; 106% in the assay on PC-3 prostate; 106% in the assay on SK-MEL-5 melanoma. Also, the growth is 97.3% in the assay with UACC-62 melanoma; 99% with LOX IMVI melanoma; 101% in the assay with SK-MEL-28 melanoma; 140% in the assay on SK-MEL-2 melanoma; 103% in the assay with EKVX NSCLC; 92.6% with SN12C renal. Moreover, the growth in the assay with UO-31 renal was 91%; in the assay with TK-10 renal, 112%; in the assay on ACHN renal, 101%; in the assay with A498 renal, 116%; in the assay with CCRF-CEM leukemia it was 76.7%; with MOLT-4 leukemia, 106%. Moreover, in the assay on SR leukemia, the growth is 104%.

Take `CCOCCOCCOCCOCCOCCOCCOCCOCCOCCO` (tested in a mixture with another compound): the growth with HT29 colon is -44% (active); with SNB-75 CNS, 32.8%; in the assay with SNB-19 CNS it was 25.2%; in the assay on U251 CNS, 7.66% (active); with PC-3 prostate, 9.21% (active); in the assay on SK-MEL-5 melanoma, -81.6% (active). The growth with UACC-62 melanoma is 13.2%; in the assay with LOX IMVI melanoma, -72.5% (active); with SK-MEL-28 melanoma it was 36.5%; in the assay with SK-MEL-2 melanoma, -61.7% (active); in the assay with EKVX NSCLC, 12.7%; in the assay on SN12C renal it was 10.5%. Also, the growth was 19.1% in the assay with UO-31 renal; 0.0792% (active) in the assay on TK-10 renal; 13.1% in the assay on CAKI-1 renal; 32.8% with A498 renal; -39.9% (active) in the assay on CCRF-CEM leukemia; -49.5% (active) in the assay on MOLT-4 leukemia. In the assay on SR leukemia, the growth is -52.4% (active).

With `CCN(CC)CCCC(C)Nc1nc(-c2ccc(OC)cc2)nc2cc(Cl)ccc12` (centres undefined), the growth in the assay on HT29 colon is 27.9%; in the assay on SNB-75 CNS, 59.6%; with SNB-19 CNS it was 74.6%; in the assay with U251 CNS, 57%; in the assay on PC-3 prostate, 48.4%; in the assay with SK-MEL-5 melanoma, 0.434% (active). For the same molecule, the growth was -46.9% (active) with UACC-62 melanoma; 32.8% in the assay on LOX IMVI melanoma; -70% (active) with SK-MEL-28 melanoma; 98.2% with SK-MEL-2 melanoma; 70.2% with EKVX NSCLC; 58% with SN12C renal. For the same molecule, the growth in the assay with UO-31 renal was 45%; with TK-10 renal it was 88.8%; in the assay on CAKI-1 renal, 78.8%; in the assay with A498 renal, 37.4%; in the assay on CCRF-CEM leukemia, 57.9%; with MOLT-4 leukemia, 37.7%. Further, the growth in the assay on SR leukemia was 51.8%.

Take `CC(C)(C)c1ccc(N2CSC(=S)N(c3ccc(C(C)(C)C)cc3)C2)cc1`: the growth in the assay with HT29 colon was 105%; in the assay with SNB-75 CNS it was 76.1%; with SNB-19 CNS it was 95.4%; in the assay on U251 CNS, 100%; with PC-3 prostate, 73.8%; in the assay with SK-MEL-5 melanoma it was 96.3%. The growth was 94.9% in the assay on UACC-62 melanoma; 101% in the assay with LOX IMVI melanoma; 105% in the assay on SK-MEL-28 melanoma; 101% in the assay on SK-MEL-2 melanoma; 84.1% in the assay with EKVX NSCLC; 99.6% in the assay on SN12C renal. Further, the growth in the assay on UO-31 renal is 79.4%; in the assay with TK-10 renal, 111%; in the assay with ACHN renal it was 89%; in the assay on A498 renal, 107%; in the assay on CCRF-CEM leukemia, 88.5%; with MOLT-4 leukemia it was 100%. Further, the growth with SR leukemia was 112%.
